From PubChem BioAssay (Tox21)
Inconclusive results are not listed. The source made the active and inactive calls. Unless noted, calls come from the whole dose curve.

Tests used:
[1] = Nuclear factor erythroid 2-related factor 2/antioxidant responsive element (Nrf2/ARE) small molecule agonists: qHTS cell viability counter screen in human keratinocytes (AID 1919968; active = well fitted curve in the direction sought with a large enough effect in the repeat runs; an effect the other way counts as inactive or inconclusive; note: nearly all actives have a fitted effect of over 55% in size)
Procedure, shortened: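 Viability counter-screen: KeratinoSens reporter cells, DMSO-delivered compounds, 23 h at 37 C, CellTiter-Fluor fluorescence.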

[2] = Nuclear factor erythroid 2-related factor 2/antioxidant responsive element (Nrf2/ARE) small molecule agonists: luciferase reporter gene qHTS assay in human keratinocytes (AID 1919969); note: nearly all actives have a fitted effect of over 35% in size
[3] = target: Gonadotropin-releasing hormone receptor (Homo sapiens) (UniProt P30968); test: Human gonadotropin-releasing hormone receptor (GnRHR) small molecule agonists, calcium flux assay in GnRHR-HEK293 cells (AID 1920063); note: nearly all actives have a fitted effect of over 35% in size
Gonadotropin-releasing hormone receptor (Homo sapiens), sequence (P30968 whole entry, looked up): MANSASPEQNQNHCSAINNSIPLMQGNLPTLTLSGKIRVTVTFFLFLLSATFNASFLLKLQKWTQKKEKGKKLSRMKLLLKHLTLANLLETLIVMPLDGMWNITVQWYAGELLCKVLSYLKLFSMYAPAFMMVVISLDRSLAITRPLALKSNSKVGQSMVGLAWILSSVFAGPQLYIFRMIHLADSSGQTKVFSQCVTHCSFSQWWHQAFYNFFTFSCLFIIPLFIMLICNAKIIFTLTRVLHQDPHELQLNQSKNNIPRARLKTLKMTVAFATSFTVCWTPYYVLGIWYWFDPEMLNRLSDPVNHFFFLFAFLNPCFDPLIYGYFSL
Procedure, shortened: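 Tox21-format agonist screen using human GnRHR-expressing HEK293 cells and a fluorescent calcium dye; kinetic 3-min fluorescence reading after compound addition, 15-point concentration series run in triplicate.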

[4] = target: KiSS-1 receptor (Homo sapiens) (UniProt Q969F8); test: Human kisspeptin (KISS1R) small molecule agonists, calcium flux assay in KISS1R-HEK293 cells (AID 1920064; active = well fitted curve in the direction sought with a large enough effect in the repeat runs; an effect the other way counts as inactive or inconclusive)
KiSS-1 receptor (Homo sapiens), sequence (Q969F8 whole entry, looked up): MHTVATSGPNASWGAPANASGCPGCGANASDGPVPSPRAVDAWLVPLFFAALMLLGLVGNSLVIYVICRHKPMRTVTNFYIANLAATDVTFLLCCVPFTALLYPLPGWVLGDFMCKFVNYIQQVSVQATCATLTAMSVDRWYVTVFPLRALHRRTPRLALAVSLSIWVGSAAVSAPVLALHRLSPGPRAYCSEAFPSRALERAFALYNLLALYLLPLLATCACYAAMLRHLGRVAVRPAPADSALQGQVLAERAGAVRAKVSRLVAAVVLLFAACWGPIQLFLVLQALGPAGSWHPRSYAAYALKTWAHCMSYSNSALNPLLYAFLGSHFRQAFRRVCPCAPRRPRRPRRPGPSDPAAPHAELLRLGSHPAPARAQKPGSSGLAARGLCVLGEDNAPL
Procedure, shortened: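 Intracellular calcium mobilization in KISS1R-HEK293 cells was recorded by fluorescence (Ex/Em 480/540) for 3 min following compound addition to cells pre-loaded 1 h with calcium dye.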

[5] = G protein-coupled receptor (GPCR) small molecule agonists, calcium flux assay: HEK293 wild type cell line counter screen (AID 1920065)
Procedure, shortened: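 In this agonist-mode screen, ATP is the positive control and DMSO the vehicle. Cells grow 18 h before a 1 h dye incubation at 37 C; signal is taken at Ex/Em 480/540 over 3 min.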

[6] = p53 small molecule agonists, cell-based qHTS assay with human liver microsomes (AID 1963577);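 note: p53 response element beta-lactamase reporter cells with liver microsomes plus NADPH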
Procedure, shortened: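 Reporter activation was measured by LiveBLAzer fluorescence intensity in p53RE-bla cells, which had been exposed to compounds for 16 h at 37 C alongside 0.5 mg/mL human liver microsomes and 0.5 mg/mL NADPH (final concentrations).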

[7] = p53 small molecule agonists, cell-based qHTS assay with rat liver microsomes (AID 1963578)
Procedure, shortened: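 Compound in DMSO added to p53RE-bla cells 5 h post-plating; rat microsomes/NADPH 0.5 mg/mL final; 16 h, 37 C; LiveBLAzer 2 h RT.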

[8] = p53 small molecule agonists, cell-based qHTS assay with human liver microsomes: qHTS cell viability counter screen (AID 1963579); note: nearly all actives have a fitted effect of over 45% in size
Procedure, shortened: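 HLM-supplemented (0.5 mg/mL final) and NADPH-supplemented (0.5 mg/mL final) p53RE-bla cultures, 4,000 cells per well, were dosed with compounds in DMSO for 16 h at 37 C; luminescent ATP detection (CellTiter-Glo, 30 min, room temperature) quantified surviving cells.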

[9] = p53 small molecule agonists, cell-based qHTS assay with rat liver microsomes: qHTS cell viability counter screen (AID 1963580); note: nearly all actives have a fitted effect of over 45% in size
Procedure, shortened: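 p53RE-bla HCT-116 cells (4,000/well) rested 5 h at 37 C, then given Tox21 compounds in DMSO with rat liver microsomes (0.5 mg/mL final) plus NADPH (0.5 mg/mL final) for 16 h at 37 C. Viability read by CellTiter-Glo luminescence after 30 min at room temperature.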

[10] = p53 small molecule agonists, cell-based qHTS assay: qHTS cell viability counter screen (AID 1963581); note: nearly all actives have a fitted effect of over 45% in size
Procedure, shortened: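 Compounds are pinned onto HCT-116 p53RE-bla cells and left 16 h at 37 C. Following the reporter FRET read, ATP is quantified by CellTiter-Glo luminescence after 30 min at room temperature.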

[11] = p53 small molecule agonists, cell-based qHTS assay (AID 1963582; active = well fitted activation curve with a large enough effect in the signal ratio in the repeat runs, not every such curve was filed as active; the % refers to the signal ratio)
Procedure, shortened: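 Agonist activity was scored from beta-lactamase FRET fluorescence in p53RE-bla cells treated 16 h at 37 C with compounds in DMSO, substrate incubation being 2 h at room temperature.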

[12] = target: 5-hydroxytryptamine receptor 2A (Homo sapiens) (UniProt P28223); test: 5-hydroxytryptamine receptor 2A (HTR2A) small molecule antagonists, cell-based qHTS assay (AID 1963586); note: nearly all actives have a fitted effect of over 45% in size
5-hydroxytryptamine receptor 2A (Homo sapiens), sequence (P28223 whole entry, looked up): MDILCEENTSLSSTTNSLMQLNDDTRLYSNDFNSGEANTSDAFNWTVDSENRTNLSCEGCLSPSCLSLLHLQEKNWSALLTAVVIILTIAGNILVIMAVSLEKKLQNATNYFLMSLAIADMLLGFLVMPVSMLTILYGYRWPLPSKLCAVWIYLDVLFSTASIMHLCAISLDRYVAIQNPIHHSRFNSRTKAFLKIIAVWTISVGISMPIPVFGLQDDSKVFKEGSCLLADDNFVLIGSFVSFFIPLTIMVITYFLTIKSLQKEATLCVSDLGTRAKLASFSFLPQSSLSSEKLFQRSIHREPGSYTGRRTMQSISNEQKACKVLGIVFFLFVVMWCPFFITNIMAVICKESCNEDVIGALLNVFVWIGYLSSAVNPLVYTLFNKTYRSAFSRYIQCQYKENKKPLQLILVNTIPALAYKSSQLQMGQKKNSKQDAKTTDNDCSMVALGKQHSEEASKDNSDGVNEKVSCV
Procedure, shortened: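 Antagonist-mode intracellular calcium assay: DOI (4 nM) added after 5 min compound pre-incubation at room temperature to dye-loaded HTR2A-CHO cells. Fluorescence followed for 3 min, sampled every second.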

[13] = target: 5-hydroxytryptamine receptor 2A (Homo sapiens) (UniProt P28223); test: 5-hydroxytryptamine receptor 2A (HTR2A) small molecule agonists, cell-based qHTS assay (AID 1963587); note: nearly all actives have a fitted effect of over 30% in size
Procedure, shortened: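 HTR2A-CHO cells, plated 18 h at 37 C/5% CO2, dye-loaded 1 h at 37 C; compounds in DMSO added by pin tool (agonist mode). Intracellular calcium flux read as kinetic fluorescence on FDSS over 2 min at 1 s intervals.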

[14] = target: Muscarinic acetylcholine receptor M1 (Homo sapiens) (UniProt P11229); test: Cholinergic receptor muscarinic 1 (CHRM1) small molecule antagonists, cell-based qHTS assay (AID 1963588); note: nearly all actives have a fitted effect of over 40% in size
Muscarinic acetylcholine receptor M1 (Homo sapiens), sequence (P11229 whole entry, looked up): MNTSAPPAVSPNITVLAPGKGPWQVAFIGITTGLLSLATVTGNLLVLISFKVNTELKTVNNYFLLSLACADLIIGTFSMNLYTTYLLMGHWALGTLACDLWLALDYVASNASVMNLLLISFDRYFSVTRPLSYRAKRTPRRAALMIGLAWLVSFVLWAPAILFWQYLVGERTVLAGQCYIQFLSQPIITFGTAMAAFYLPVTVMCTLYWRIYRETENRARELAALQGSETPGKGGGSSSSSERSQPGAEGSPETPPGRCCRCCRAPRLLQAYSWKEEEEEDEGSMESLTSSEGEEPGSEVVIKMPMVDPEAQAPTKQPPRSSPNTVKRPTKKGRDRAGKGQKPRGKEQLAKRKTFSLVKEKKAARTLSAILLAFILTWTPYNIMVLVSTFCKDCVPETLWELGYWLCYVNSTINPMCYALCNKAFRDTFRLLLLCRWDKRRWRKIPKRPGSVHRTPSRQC
Procedure, shortened: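 CHRM1-CHO calcium-flux assay, antagonist mode. Cells were seeded 18 h, dye-loaded 1 h at 37 C and given compound for 5 min at RT, then acetylcholine was added at 50nM. FDSS fluorescence was read 3 min; 15 concentrations, three runs.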

[15] = target: Muscarinic acetylcholine receptor M1 (Homo sapiens) (UniProt P11229); test: Cholinergic receptor muscarinic 1 (CHRM1) small molecule agonists, cell-based qHTS assay (AID 1963589); note: nearly all actives have a fitted effect of over 35% in size
Procedure, shortened: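 Stable CHRM1-CHO cells (human receptor) were incubated 18 h, dye-loaded for 1 h at 37 C and exposed to test compounds for agonist activity, with calcium-dependent fluorescence followed kinetically.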

[16] = cAMP Responsive Elements (CRE) small molecule agonists, cell-based qHTS assay (AID 1963590)
Procedure, shortened: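 FRET-based beta-lactamase readout (LiveBLAzer B/G, 2 h RT) quantified CRE activation in HEK 293T CRE-bla cells after 3 h treatment with DMSO-dissolved compounds.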

[17] = target: D(2) dopamine receptor (Homo sapiens) (UniProt P14416); test: Dopamine D2 receptor (DRD2) small molecule agonists, cell-based qHTS assay (AID 1963594); note: nearly all actives have a fitted effect of over 35% in size
D(2) dopamine receptor (Homo sapiens), sequence (P14416 whole entry, looked up): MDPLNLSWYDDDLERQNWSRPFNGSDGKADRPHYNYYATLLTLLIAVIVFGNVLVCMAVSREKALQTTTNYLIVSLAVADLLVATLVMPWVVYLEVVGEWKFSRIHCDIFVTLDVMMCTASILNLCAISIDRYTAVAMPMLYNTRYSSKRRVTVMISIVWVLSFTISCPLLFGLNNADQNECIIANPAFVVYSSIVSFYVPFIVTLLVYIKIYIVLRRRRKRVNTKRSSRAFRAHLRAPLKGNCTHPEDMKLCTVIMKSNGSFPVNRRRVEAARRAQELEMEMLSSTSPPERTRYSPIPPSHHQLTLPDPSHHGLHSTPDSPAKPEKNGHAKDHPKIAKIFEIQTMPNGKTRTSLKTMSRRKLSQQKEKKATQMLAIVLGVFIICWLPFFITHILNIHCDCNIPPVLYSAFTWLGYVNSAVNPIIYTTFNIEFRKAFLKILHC
Procedure, shortened: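 HEK293 cells stably expressing DRD2 were cultured 24 h at 37 C, then given Ro20-1724 (0.1 mM final) and compounds for 10 min at room temperature. NKH477 (200nM) was then added for 30 min. cAMP was read by HTRF.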

[18] = target: D(2) dopamine receptor (Homo sapiens) (UniProt P14416); test: Dopamine D2 receptor (DRD2) small molecule antagonists, cell-based qHTS assay (AID 1963595; active = well fitted inhibition curve with a large enough effect in the signal ratio in the repeat runs, with a control signal flat; the % refers to the signal ratio)
Procedure, shortened: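 Human DRD2 antagonist qHTS measuring cAMP by HTRF. The cells are exposed to compound for 10 min, then to NKH477 (200 nM) and quinpirole (12 nM) for 30 min at RT, with Ro20-1724 (0.1 mM) present throughout.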

[19] = cAMP Responsive Elements (CRE) small molecule antagonists, cell-based qHTS assay (AID 1963591; active = well fitted inhibition curve with a large enough effect in the signal ratio in the repeat runs, not every such curve was filed as active; the % refers to the signal ratio)
Procedure, shortened: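 qHTS in CRE-bla HEK 293T cells: compound in DMSO, then 0.25 uM NKH477 (final), 3 h at 37 °C/5% CO2; beta-lactamase FRET read-out after 2 h substrate incubation.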

[20] = target: Beta-2 adrenergic receptor (Homo sapiens) (UniProt P07550); test: Adrenergic beta2 receptor (ADRB2) small molecule antagonists, cell-based qHTS assay (AID 1963592); note: series mostly up to about 92 µM; nearly all actives have a fitted effect of over 50% in size
Beta-2 adrenergic receptor (Homo sapiens), sequence (P07550 whole entry, looked up): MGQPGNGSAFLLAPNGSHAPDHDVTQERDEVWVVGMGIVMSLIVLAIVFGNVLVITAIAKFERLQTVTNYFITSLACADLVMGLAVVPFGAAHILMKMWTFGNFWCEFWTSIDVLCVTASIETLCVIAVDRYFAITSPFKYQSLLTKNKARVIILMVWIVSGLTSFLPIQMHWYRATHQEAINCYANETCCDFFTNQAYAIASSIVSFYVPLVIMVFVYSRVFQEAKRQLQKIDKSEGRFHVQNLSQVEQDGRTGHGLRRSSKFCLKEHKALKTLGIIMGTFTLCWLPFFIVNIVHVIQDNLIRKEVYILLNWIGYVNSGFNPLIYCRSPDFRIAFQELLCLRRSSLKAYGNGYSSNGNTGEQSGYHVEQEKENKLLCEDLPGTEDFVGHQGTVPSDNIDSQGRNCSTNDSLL
Procedure, shortened: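 Cells (CHO, stable ADRB2 overexpression) incubated 18-20hr at 37C; compounds added from DMSO; agonist mix (1nM isoproterenol, 100uM IBMX, 25uM Ro-20-1724) added; 0.5hr RT; d2-cAMP and anti-cAMP-cryptate added; 1hr RT; 665/615 nm read.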
% is set by controls: 0 for no effect and ±100 for the full control effect.

CC(C)=CCC/C(C)=C/COC=O
inactive: Potency [1] | Potency [2] | Potency [3] | outcome [4] | outcome [5] | Potency [6] | Potency [7] | Potency [8] | Potency [9] | Potency [10] | Potency [11] | Potency [12] | Potency [13] | Potency [14] | Potency [15] | Potency [16] | Potency [17] | Potency [18]

O=C=NCc1cccc(CN=C=O)c1
inactive: activity change, negative = cytotoxicity [1] 3.98% [at 19 µM] | activity, positive = activation [2] -9.19% [at 19 µM] | activity change [3] -0.327% [at 11.8 µM, stronger effect = higher value] | activation [4] 0.462% [at 15.8 µM] | activation [5] 0.869% [at 11.8 µM] | activation [6] -0.418% [at 13.5 µM] | activation [7] 0.266% [at 13.6 µM] | activity change, negative = cytotoxicity [8] 2.85% [at 13.5 µM] | activity change, negative = cytotoxicity [9] 10.6% [at 13.5 µM] | activity change, negative = cytotoxicity [10] 8.14% [at 13.5 µM] | activation [11] -3.35% [at 13.5 µM] | activity, negative = inhibition [12] 11.7% [at 12.7 µM] | activation [13] 3.99% [at 15.9 µM] | activity, negative = inhibition [14] -10.9% [at 12.6 µM] | activation [16] 1.18% [at 19 µM] | activity change, negative = inhibition [19] 0.972% [at 18.9 µM] | activity change, negative = inhibition [20] -5.04% [at 19 µM] | activation [17] -2% [at 19 µM] | activity change, negative = inhibition [18] 2.32% [at 18.9 µM]

CCCCCN(CCCOC)C(=O)C(CCC(=O)O)NC(=O)c1ccc(Cl)c(Cl)c1 (stereo not given)
inactive: Potency [1] | Potency [2] | Potency [3] | outcome [4] | outcome [5] | Potency [6] | Potency [7] | Potency [8] | Potency [9] | Potency [10] | Potency [11] | Potency [12] | Potency [13] | Potency [14] | Potency [15] | Potency [20] | Potency [17] | Potency [18]

C=C1C[C@@]23CC[C@H]4[C@@](C)(CCC[C@@]4(C)C(=O)O[C@@H]4O[C@H](CO)[C@@H](O)[C@H](O)[C@H]4O)[C@@H]2CC[C@]1(O[C@@H]1O[C@H](CO)[C@@H](O)[C@H](O[C@@H]2O[C@H](CO)[C@@H](O)[C@H](O)[C@H]2O)[C@H]1O[C@@H]1O[C@H](CO)[C@@H](O)[C@H](O)[C@H]1O)C3
inactive: Potency [1] | Potency [2] | Potency [3] | outcome [4] | outcome [5] | Potency [6] | Potency [7] | Potency [8] | Potency [9] | Potency [10] | Potency [11] | Potency [12] | Potency [13] | Potency [14] | Potency [16] | Potency [19] | Potency [20] | Potency [17] | Potency [18]

NC(=O)CC[C@@H](N)C(=O)O
inactive: Potency [1] | Potency [2] | Potency [3] | outcome [4] | outcome [5] | Potency [6] | Potency [7] | Potency [8] | Potency [9] | Potency [10] | Potency [11] | Potency [12] | Potency [13] | Potency [14] | Potency [16] | Potency [19] | Potency [20] | Potency [17] | Potency [18]

CCOC(=O)N1CCC(Nc2ccc(Cl)cc2N)CC1
inactive: Potency [1] | Potency [2] | Potency [3] | outcome [4] | outcome [5] | Potency [6] | Potency [7] | Potency [8] | Potency [9] | Potency [10] | Potency [11] | Potency [12] | Potency [13] | Potency [14] | Potency [15] | Potency [20] | Potency [18]
